Eleven molecules from PubChem BioAssay (NCI) can be followed below.

Compounds without any hit were thinned out: in the full panel of roughly 83,000, 20% have a hit.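 Percent growth is the endpoint: 0 to 100 indicates growth inhibition (40 means 60% inhibition), 0 means no net growth, and negative values indicate cell death.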 Calls of active or inactive are those of the source. The calls were made as follows: active = growth percent below 10; inactive = the rest.

Test systems include SR leukemia; RPMI-8226 leukemia; OVCAR-8 ovarian; OVCAR-4 ovarian; SK-OV-3 ovarian; IGROV1 ovarian; OVCAR-3 ovarian; HS 578T breast; NCI/ADR-RES ovarian; OVCAR-5 ovarian.
Holding throughout (experiment): NCI-60 one-dose screen, 48 h (100 = growth as untreated, 0 = no growth, -100 = all killed)
Common to all, as to details: 10 µM unless noted

Take `C/C(=N\NC(=O)CSc1nc2ccccc2c(=O)n1Cc1ccc(S(N)(=O)=O)cc1)c1ccc(F)cc1`: the growth was 100% (inactive) with SR leukemia; 112% (inactive) with RPMI-8226 leukemia; 101% (inactive) in the assay with OVCAR-8 ovarian; 99.8% (inactive) in the assay on OVCAR-4 ovarian; 111% (inactive) with SK-OV-3 ovarian; 106% (inactive) in the assay with IGROV1 ovarian. Also, the results for the growth in the assay on OVCAR-3 ovarian, in the assay on HS 578T breast and in the assay with NCI/ADR-RES ovarian were 115% (inactive), 102% (inactive) and 104% (inactive), respectively.
As to `Cc1ccc(NC(C(=O)c2ccccc2)c2ccccc2)cc1` (stereo unspecified), the growth in the assay on SR leukemia is 69% (inactive); in the assay with RPMI-8226 leukemia, 25.6% (inactive); in the assay on OVCAR-8 ovarian, 45.9% (inactive); in the assay on OVCAR-4 ovarian it was 49.5% (inactive); with SK-OV-3 ovarian it was 95.5% (inactive); in the assay with IGROV1 ovarian, 57.6% (inactive). Moreover, the growth is 29.4% (inactive) in the assay with OVCAR-3 ovarian, 32.7% (inactive) in the assay on HS 578T breast and 92.8% (inactive) with NCI/ADR-RES ovarian.
Consider `COc1cc2nc(-c3ccc(C(F)(F)F)cc3)cc(OCCN3CCCCC3)c2cc1OC`, for which the growth was 19.2% (inactive) in the assay with SR leukemia; 42.3% (inactive) in the assay with RPMI-8226 leukemia; 78.2% (inactive) in the assay with OVCAR-8 ovarian; 58.4% (inactive) in the assay on OVCAR-5 ovarian; 81.8% (inactive) in the assay on OVCAR-4 ovarian; 46.5% (inactive) in the assay on IGROV1 ovarian. Further, the growth with HS 578T breast was 74.7% (inactive); in the assay on NCI/ADR-RES ovarian, 63.1% (inactive).
`N#Cc1cccc(-c2ccc3c(c2)NC(=O)/C3=C\c2ccc[nH]2)c1`: the growth in the assay with SR leukemia was 3.89% (active); with RPMI-8226 leukemia it was 54.1% (inactive); with OVCAR-8 ovarian, 85.9% (inactive); with OVCAR-4 ovarian it was 30.9% (inactive); with SK-OV-3 ovarian it was 24.1% (inactive); in the assay on IGROV1 ovarian, 34.2% (inactive). The growth in the assay with OVCAR-3 ovarian was 30.7% (inactive); in the assay with HS 578T breast, 92.1% (inactive); in the assay with NCI/ADR-RES ovarian, 76.1% (inactive).
Turning to `Fc1ccc2c(-c3cncn3CCc3ccccc3)c[nH]c2c1`, the growth in the assay with SR leukemia was 96.3% (inactive); in the assay on RPMI-8226 leukemia, 72.7% (inactive); in the assay with OVCAR-8 ovarian, 97.7% (inactive); in the assay on OVCAR-5 ovarian, 92.9% (inactive); in the assay with OVCAR-4 ovarian, 60.7% (inactive); in the assay with IGROV1 ovarian it was 77.4% (inactive). In addition, the figures for the growth in the assay on OVCAR-3 ovarian, in the assay on HS 578T breast and with NCI/ADR-RES ovarian were 85.7% (inactive), 67.3% (inactive) and 95.1% (inactive), respectively.
With `CCOC(=O)CC1CSC(N/N=C/c2ccc(-n3cccn3)cc2)=N1` (stereo unspecified), the growth with SR leukemia is 98.3% (inactive); in the assay on RPMI-8226 leukemia, 99.1% (inactive); with OVCAR-8 ovarian it was 97.8% (inactive); in the assay with OVCAR-4 ovarian it was 109% (inactive); in the assay on SK-OV-3 ovarian, 111% (inactive); in the assay with IGROV1 ovarian it was 114% (inactive). Also, the growth with OVCAR-3 ovarian was 110% (inactive); in the assay with HS 578T breast, 97.8% (inactive); with NCI/ADR-RES ovarian, 101% (inactive).
For the molecule `N#CC(C#N)=Cc1cc2ccccc2nc1Oc1ccc(C(F)(F)F)cc1`, the growth with SR leukemia is 30.8% (inactive); with RPMI-8226 leukemia, 3.66% (active); in the assay with OVCAR-8 ovarian, 92.5% (inactive); in the assay on OVCAR-5 ovarian it was 102% (inactive); in the assay with OVCAR-4 ovarian it was 99.7% (inactive); in the assay on IGROV1 ovarian it was 79.3% (inactive). Besides, the growth with OVCAR-3 ovarian is 101% (inactive); with HS 578T breast, 96.9% (inactive); in the assay with NCI/ADR-RES ovarian, 92.5% (inactive).
Turning to `CCOC(=O)C1=C(CCl)NC(=O)NC1c1ccc2c(c1)OCO2` (stereo unspecified), the growth with SR leukemia was 28% (inactive); in the assay on RPMI-8226 leukemia, 15.3% (inactive); with OVCAR-8 ovarian, 45.7% (inactive); in the assay with OVCAR-4 ovarian it was 32.5% (inactive); with SK-OV-3 ovarian, 81.8% (inactive); in the assay with IGROV1 ovarian, 37.2% (inactive). For the same molecule, the growth is 24.8% (inactive) in the assay with OVCAR-3 ovarian, 71.9% (inactive) in the assay with HS 578T breast and 58.6% (inactive) in the assay with NCI/ADR-RES ovarian.
Take `COc1cc2c(=O)n(CCCN(C)C)c3c4cc5c(cc4ccc3c2cc1OC)OCO5`: the growth in the assay with SR leukemia was 9.59% (active); in the assay with RPMI-8226 leukemia, 6.97% (active); in the assay on OVCAR-8 ovarian it was 48.3% (inactive); in the assay on OVCAR-4 ovarian, 69.9% (inactive); in the assay with IGROV1 ovarian it was 31.9% (inactive); in the assay with OVCAR-3 ovarian, 65.5% (inactive). For the same molecule, the growth in the assay on HS 578T breast was 67.1% (inactive); in the assay with NCI/ADR-RES ovarian, 53.5% (inactive).
As for `Cn1cc(CC2CC(=O)N(c3ccccc3)C2=O)sc1=NC(=O)c1ccccc1` (stereo unspecified), the growth was 96% (inactive) with SR leukemia; 105% (inactive) in the assay on RPMI-8226 leukemia; 104% (inactive) in the assay with OVCAR-8 ovarian; 103% (inactive) in the assay on OVCAR-4 ovarian; 97.1% (inactive) in the assay with SK-OV-3 ovarian; 93.1% (inactive) with IGROV1 ovarian. In addition, the growth was 89.8% (inactive) in the assay with HS 578T breast and 97.5% (inactive) with NCI/ADR-RES ovarian.
`COc1cc(/C(C)=C(\c2ccc(Cl)cc2)c2ccc(OCCN(C)C)cc2)ccc1F`: the growth in the assay on SR leukemia was 0.487% (active); in the assay on RPMI-8226 leukemia it was 12.2% (inactive); in the assay with OVCAR-8 ovarian, 73.9% (inactive); with OVCAR-4 ovarian it was 45.9% (inactive); with SK-OV-3 ovarian, 111% (inactive); with IGROV1 ovarian, 35.3% (inactive). The growth in the assay with OVCAR-3 ovarian was 59.4% (inactive); in the assay on HS 578T breast it was 71.7% (inactive); in the assay on NCI/ADR-RES ovarian it was 69.4% (inactive).
